# Records with an inconclusive call do not appear. Unmarked numbers belong to inactive results. Activity calls are given as the source filed them. Calls follow the shape of the dose curve; as a rule, active = well fitted activation curve with a large enough effect in the signal ratio in the repeat runs (not every such curve was filed as active); inconclusive = weak or mixed curves, or effect the other way; inactive = flat fitted curve, though single readings scatter; the % refers to the signal ratio.
# Biological target: Bile acid receptor (Homo sapiens) (UniProt Q96RI1)
# Sequence (Q96RI1 whole entry, looked up): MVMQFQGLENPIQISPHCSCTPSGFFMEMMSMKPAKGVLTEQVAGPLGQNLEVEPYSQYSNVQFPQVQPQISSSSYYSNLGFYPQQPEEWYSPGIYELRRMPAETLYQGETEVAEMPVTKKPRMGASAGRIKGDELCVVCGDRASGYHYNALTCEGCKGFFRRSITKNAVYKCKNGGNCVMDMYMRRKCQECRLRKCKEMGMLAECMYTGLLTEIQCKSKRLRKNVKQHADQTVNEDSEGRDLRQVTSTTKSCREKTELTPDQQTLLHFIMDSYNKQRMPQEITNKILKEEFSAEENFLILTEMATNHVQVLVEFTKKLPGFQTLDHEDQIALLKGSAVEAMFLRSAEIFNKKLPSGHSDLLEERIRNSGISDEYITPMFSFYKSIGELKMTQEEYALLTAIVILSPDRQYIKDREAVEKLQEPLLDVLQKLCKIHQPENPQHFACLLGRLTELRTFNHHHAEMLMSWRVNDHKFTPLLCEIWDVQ
# Test: qHTS assay to identify small molecule agonists of the farnesoid-X-receptor (FXR) signaling pathway (AID 743220)
# Details: HEK293T FXR-UAS-bla, beta-lactamase FRET ratio, 16 h; series mostly up to 62.6 µM
# From the text: National Center for Advancing Translational Sciences [NCATS]
# NIH Chemical Genomics Center [NCGC]
# U.S. Environmental Protection Agency [EPA]
# National Institutes of Environmental Health Sciences [NIEHS]
# National Toxicology Program [NTP]
# U.S. Food and Drug Administration [FDA]
# The farnesoid-X-receptor (FXR), a nuclear hormone receptor, is highly expressed in liver, intestine, kidney and adrenal cortex. Natural ligands of FXR are the bile acids (Cholic acid, Chenodeoxy cholic acid etc). FXR is an important regulator of diverse metabolic pathways, including the bile acid homeostasis, lipid and glucose metabolisms. FXR regulates the expression of target genes by binding either as a monomer or as a heterodimer with the retinoid X receptor (RXR). Numerous studies have reported that FXR exerts protective function during cholestasis, diabetes, liver regeneration, and cancer. To identify compounds that activate FXR signaling, GeneBLAzer FXR-UAS-bla HEK 293T cell line (Invitrogen, Carlsbad, CA) containing a beta-lactamase reporter gene under the control of a UAS response element was used to screen the Tox21 10K compound library.
# Tox21 Assay Protocol Summary:
# FXR-bla cells were dispensed at 5000 cells/5uL/well in 1536-well black wall/clear bottom plates using a Multidrop Combi (Thermo Fisher Scientific, Waltham, MA) dispenser. After the assay plates were incubated at 37C and 5% CO2 for 5 h, 23 nL of compounds dissolved in DMSO, positive controls or DMSO only was transferred to the assay plate by a Pintool station (Kalypsys, San Diego, CA). The assay plates were incubated at 37C for 16 h. After 1 uL of LiveBLAzerTM B/G FRET substrate was added using a Bioraptr Flying Reagent Dispenser (FRD) workstation (Beckman Coulter, Indianapolis, IN), the plates were incubated at room temperature for 2 h, and fluorescence intensity was measured by an Envision plate reader (PerkinElmer, Shelton, CT).
# % is scaled to controls: 0 for no effect and ±100 for the full control effect.
Compound,outcome,activation
CCCCCC1CCCC(=O)O1 (stereo not given),inactive,
CCCOCCOCCOCCO,inactive,
CCCCCCCCCCCCCCCC(=O)NCCO,inactive,
CC(=O)OC[C@H]1O[C@@H](OC(C)=O)[C@H](OC(C)=O)[C@@H]1OC(C)=O,inactive,
CC1=CC[C@H](CC=O)C1(C)C,inactive,
CCOC(=O)C(=O)c1csc(NC=O)n1,inactive,
c1ccccc1,inactive,
Cc1nc([N+](=O)[O-])cn1-c1ccc([N+](=O)[O-])cc1,inactive,
CCCCC(CC)C(=O)OC(C)C (stereo not given),inactive,
COc1cc2c(Nc3ccc(Br)cc3F)ncnc2cc1OCC1CCN(C)CC1,inactive,
CCCCCCCCCCCCC1CO1 (stereo not given),inactive,
Cc1ncc([N+](=O)[O-])n1CC(O)CCl (stereo not given),inactive,
CC(C)(CO)[C@@H](O)C(=O)NCCCO,inactive,
O=C(c1ccc2c(c1)C(=O)OC2=O)c1ccc2c(c1)C(=O)OC2=O,inactive,
CCOC(=O)CCc1ccccc1,inactive,
CCC(C)N (stereo not given),inactive,
COC(/C=C(\C)CCC=C(C)C)OC,inactive,
CO/N=C(/C(=O)N[C@@H]1C(=O)N2C(C(=O)O)=C(Cn3nnc(C)n3)CS[C@H]12)c1csc(N)n1,inactive,
COc1cc([N+](=O)[O-])ccc1N,inactive,
C=C(C)C(=O)OC1CC(C)CC(C)(C)C1 (stereo not given),inactive,

Compound,outcome,activation
CCCCC(CC)CNC(=O)CC(C)OC(=O)CCC(=O)O (stereo not given),inactive,
O=C1OC(=O)c2ccccc21,inactive,
CC(=O)OCCCc1ccccc1,inactive,
Nc1cc(C(=O)O)ccc1Cl,inactive,
F[Si-2](F)(F)(F)(F)F,inactive,
O=C(O)c1ccccc1C(=O)OCc1ccccc1,inactive,
O=C1NC2NC(=O)NC2N1 (stereo not given),inactive,
Nc1ccc(/C=C/c2ccc(N)cc2S(=O)(=O)O)c(S(=O)(=O)O)c1,,1.54% [at 0.55 µM]
CCC1Nc2cc(Cl)c(S(N)(=O)=O)cc2S(=O)(=O)N1 (stereo not given),inactive,
CCC1COC(=O)O1 (stereo not given),inactive,
CCCCCCCCCCCCC,inactive,
CCCCOC(=O)[C@@H](C)Oc1ccc(Oc2ccc(C(F)(F)F)cn2)cc1,inactive,
Cc1ccccc1N1CCN(CCc2nnc3n2CCCC3)CC1,inactive,
CNC(=O)C(c1ccccc1)c1ccccc1,inactive,
C[C@H](CCC(=O)NCC(=O)O)[C@H]1CC[C@H]2[C@@H]3[C@H](O)C[C@@H]4C[C@H](O)CC[C@]4(C)[C@H]3C[C@H](O)[C@]12C,inactive,
Cc1cccc(Nc2ccncc2S(=O)(=O)NC(=O)NC(C)C)c1,inactive,
O=c1cc(O)c(Cl)c[nH]1,inactive,
COc1ccc(NS(=O)(=O)c2ccc(N)cc2)nn1,inactive,
COCCOCCOCCOC,inactive,
CC(C)=CC(C)(C)C,inactive,
